Test results as given in publication PMC7862700, “An all-to-all approach to the identification of sequence-specific readers for epigenetic DNA modifications on cytosine”.

Tests used:
Test in all cases: DAPPL (digital affinity profiling via proximity ligation, sequencing); 10 mM Tris-HCl pH 7.5, 50 mM NaCl, 1 mM DTT, 4% glycerol, room temperature, 30 min; GST-TFs on glutathione beads, 16-mer random dsDNA library, 0.1% formaldehyde crosslink after washing; high values mean tight binding
FEV = target: T1, FEV (Homo sapiens, UniProt Q99581 1-238); conditions: protein: recombinant; tags: N-terminal GST; dsDNA, one strand shown
T1 sequence: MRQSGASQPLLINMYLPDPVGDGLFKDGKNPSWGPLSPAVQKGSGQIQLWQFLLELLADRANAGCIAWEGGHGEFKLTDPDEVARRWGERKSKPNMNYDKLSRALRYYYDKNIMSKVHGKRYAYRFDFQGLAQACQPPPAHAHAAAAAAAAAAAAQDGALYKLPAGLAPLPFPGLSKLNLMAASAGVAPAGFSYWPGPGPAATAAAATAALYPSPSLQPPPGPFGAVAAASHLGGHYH
Procedure, shortened: (§1)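 The binding signal reported is, for every hexamer, its read frequency for a factor over its read frequency for the tag-only sample. Reads came from pools of yeast-expressed, GST-fused human transcription factors on glutathione beads, barcoded with DNA and mixed with that sample, which were incubated with 200 nmole of a random double-stranded 16-mer DNA library in Tris/NaCl/DTT/glycerol buffer at room temperature for 30 min. After washing, the pools were crosslinked with 0.1% formaldehyde, proximity-ligated with BsaI/T4 ligase for 1 h at 37 °C, PCR-amplified and sequenced on an Illumina NextSeq500.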

ETV5 = ETV5 (Homo sapiens, UniProt P41161 1-510); conditions: protein: recombinant; tags: N-terminal GST; dsDNA, one strand shown
Procedure, shortened: as §1

HSF1 = HSF1 (Homo sapiens, UniProt Q00613 1-529); conditions: protein: recombinant; tags: N-terminal GST; chain copies: 3; dsDNA, one strand shown
Procedure, shortened: as §1

SPIC = target: T2, SPIC (Homo sapiens, UniProt Q8N5J4 1-248); conditions: protein: recombinant; tags: N-terminal GST; dsDNA, one strand shown
T2 sequence: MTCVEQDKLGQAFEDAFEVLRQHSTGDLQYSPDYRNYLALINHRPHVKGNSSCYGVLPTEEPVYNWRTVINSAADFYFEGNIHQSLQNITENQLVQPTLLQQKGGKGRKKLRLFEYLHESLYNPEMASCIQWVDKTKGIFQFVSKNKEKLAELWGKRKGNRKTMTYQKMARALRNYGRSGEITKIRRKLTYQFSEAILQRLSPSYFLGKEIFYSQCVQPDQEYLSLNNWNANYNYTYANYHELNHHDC
Procedure, shortened: as §1

ELF4 = ELF4 (Homo sapiens, UniProt Q99607 1-663); conditions: protein: recombinant; tags: N-terminal GST; dsDNA, one strand shown
Procedure, shortened: as §1

ELK4 = target: T3, ELK4 (Homo sapiens, UniProt P28324-2 1-405); conditions: protein: recombinant; tags: N-terminal GST; dsDNA, one strand shown
T3 sequence: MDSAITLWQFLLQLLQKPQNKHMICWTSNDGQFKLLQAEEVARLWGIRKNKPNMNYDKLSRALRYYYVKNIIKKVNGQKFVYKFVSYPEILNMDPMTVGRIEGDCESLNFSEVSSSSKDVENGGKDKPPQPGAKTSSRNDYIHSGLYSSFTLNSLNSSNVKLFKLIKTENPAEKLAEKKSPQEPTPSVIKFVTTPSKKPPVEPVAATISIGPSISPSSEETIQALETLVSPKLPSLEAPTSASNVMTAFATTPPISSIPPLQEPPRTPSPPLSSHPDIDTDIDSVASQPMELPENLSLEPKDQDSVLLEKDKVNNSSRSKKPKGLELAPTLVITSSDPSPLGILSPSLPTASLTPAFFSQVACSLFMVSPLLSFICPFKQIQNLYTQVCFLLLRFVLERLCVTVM
Procedure, shortened: as §1

ETV2 = target: T4, ETV2 (Homo sapiens, UniProt O00321 1-342); conditions: protein: recombinant; tags: N-terminal GST; dsDNA, one strand shown
T4 sequence: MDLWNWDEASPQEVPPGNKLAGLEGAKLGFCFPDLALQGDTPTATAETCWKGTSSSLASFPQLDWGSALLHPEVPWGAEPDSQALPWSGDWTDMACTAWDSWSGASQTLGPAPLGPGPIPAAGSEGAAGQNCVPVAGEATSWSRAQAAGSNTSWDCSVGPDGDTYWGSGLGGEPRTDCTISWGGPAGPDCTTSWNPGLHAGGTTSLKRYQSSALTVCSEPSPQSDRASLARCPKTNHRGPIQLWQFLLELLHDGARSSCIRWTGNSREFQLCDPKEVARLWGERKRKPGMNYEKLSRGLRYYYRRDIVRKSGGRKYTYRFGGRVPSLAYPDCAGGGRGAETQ
Procedure, shortened: as §1

ELF3 = target: T5, ELF3 (Homo sapiens, UniProt P78545 1-371); conditions: protein: recombinant; tags: N-terminal GST; dsDNA, one strand shown
T5 sequence: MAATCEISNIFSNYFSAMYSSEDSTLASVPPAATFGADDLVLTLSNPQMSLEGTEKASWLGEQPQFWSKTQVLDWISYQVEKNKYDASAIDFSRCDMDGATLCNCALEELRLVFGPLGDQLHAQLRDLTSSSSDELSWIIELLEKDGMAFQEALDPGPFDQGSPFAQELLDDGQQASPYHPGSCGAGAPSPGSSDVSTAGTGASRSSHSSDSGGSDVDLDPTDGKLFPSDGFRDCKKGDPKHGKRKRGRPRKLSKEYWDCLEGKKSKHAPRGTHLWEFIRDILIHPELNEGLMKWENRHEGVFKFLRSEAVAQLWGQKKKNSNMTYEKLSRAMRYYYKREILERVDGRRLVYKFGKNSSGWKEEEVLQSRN
Procedure, shortened: as §1

CRX = CRX (Homo sapiens, UniProt O43186 1-299); conditions: protein: recombinant; tags: N-terminal GST; dsDNA, one strand shown
Procedure, shortened: as §1

ETV1 = ETV1 (Homo sapiens, UniProt P50549 1-477); conditions: protein: recombinant; tags: N-terminal GST; dsDNA, one strand shown
Procedure, shortened: as §1

ERF = target: T6, ERF (Homo sapiens, UniProt P50548 1-548); conditions: protein: recombinant; tags: N-terminal GST; dsDNA, one strand shown
T6 sequence: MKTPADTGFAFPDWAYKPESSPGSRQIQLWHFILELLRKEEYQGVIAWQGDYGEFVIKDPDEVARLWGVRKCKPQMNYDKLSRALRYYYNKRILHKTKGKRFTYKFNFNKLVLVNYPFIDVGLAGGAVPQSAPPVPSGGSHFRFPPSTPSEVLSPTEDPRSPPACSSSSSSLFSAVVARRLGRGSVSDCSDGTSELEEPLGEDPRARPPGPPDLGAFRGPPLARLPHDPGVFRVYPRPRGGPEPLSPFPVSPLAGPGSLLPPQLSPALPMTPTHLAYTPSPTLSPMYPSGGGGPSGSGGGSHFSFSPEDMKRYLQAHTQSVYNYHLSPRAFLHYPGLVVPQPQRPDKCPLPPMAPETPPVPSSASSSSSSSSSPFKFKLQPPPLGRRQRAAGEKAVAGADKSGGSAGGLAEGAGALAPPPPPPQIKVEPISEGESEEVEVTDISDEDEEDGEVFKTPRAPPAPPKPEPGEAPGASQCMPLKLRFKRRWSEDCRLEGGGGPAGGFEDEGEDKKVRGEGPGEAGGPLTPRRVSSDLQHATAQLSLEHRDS
Procedure, shortened: as §1

ETV3L = target: T7, ETV3L (Homo sapiens, UniProt Q6ZN32 1-361); conditions: protein: recombinant; tags: N-terminal GST; dsDNA, one strand shown
T7 sequence: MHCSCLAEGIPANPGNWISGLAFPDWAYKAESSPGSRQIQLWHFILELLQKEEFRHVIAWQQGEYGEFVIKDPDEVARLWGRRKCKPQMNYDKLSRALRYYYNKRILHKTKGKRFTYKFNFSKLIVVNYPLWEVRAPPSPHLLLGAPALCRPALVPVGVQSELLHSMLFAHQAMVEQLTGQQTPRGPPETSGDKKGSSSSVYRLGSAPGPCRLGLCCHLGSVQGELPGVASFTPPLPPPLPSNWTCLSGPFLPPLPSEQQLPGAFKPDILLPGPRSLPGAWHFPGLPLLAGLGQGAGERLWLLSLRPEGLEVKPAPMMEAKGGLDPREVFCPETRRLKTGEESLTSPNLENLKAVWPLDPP
Procedure, shortened: as §1

ETS2 = target: T8, ETS2 (Homo sapiens, UniProt P15036 1-469); conditions: protein: recombinant; tags: N-terminal GST; dsDNA, one strand shown
T8 sequence: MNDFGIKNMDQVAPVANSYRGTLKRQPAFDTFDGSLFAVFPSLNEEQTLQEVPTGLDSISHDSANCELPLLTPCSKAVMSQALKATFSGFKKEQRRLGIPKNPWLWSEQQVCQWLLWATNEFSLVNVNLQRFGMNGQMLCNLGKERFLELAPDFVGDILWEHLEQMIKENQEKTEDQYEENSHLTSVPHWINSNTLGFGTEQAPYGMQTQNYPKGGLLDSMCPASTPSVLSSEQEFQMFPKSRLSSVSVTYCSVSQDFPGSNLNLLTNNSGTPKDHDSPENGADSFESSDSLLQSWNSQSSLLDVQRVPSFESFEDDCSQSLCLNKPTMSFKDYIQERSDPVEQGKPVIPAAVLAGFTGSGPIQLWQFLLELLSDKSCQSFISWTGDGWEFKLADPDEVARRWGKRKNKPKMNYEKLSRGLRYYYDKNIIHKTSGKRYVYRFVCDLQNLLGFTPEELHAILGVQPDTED
Procedure, shortened: as §1

SPDEF = target: T9, SPDEF (Homo sapiens, UniProt O95238 1-335); conditions: protein: recombinant; tags: N-terminal GST; dsDNA, one strand shown
T9 sequence: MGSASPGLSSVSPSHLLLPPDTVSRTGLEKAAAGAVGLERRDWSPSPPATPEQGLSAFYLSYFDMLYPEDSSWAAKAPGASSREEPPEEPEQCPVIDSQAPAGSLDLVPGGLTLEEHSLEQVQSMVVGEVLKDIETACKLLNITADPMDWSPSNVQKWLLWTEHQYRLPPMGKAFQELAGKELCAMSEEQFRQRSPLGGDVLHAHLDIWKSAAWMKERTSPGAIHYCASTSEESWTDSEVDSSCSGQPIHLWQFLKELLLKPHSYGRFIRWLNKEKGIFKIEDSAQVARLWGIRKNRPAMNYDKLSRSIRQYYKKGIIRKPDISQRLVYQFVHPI
Procedure, shortened: as §1

ETV7 = target: T10, ETV7 (Homo sapiens, UniProt Q9Y603 1-341); conditions: protein: recombinant; tags: N-terminal GST; dsDNA, one strand shown
T10 sequence: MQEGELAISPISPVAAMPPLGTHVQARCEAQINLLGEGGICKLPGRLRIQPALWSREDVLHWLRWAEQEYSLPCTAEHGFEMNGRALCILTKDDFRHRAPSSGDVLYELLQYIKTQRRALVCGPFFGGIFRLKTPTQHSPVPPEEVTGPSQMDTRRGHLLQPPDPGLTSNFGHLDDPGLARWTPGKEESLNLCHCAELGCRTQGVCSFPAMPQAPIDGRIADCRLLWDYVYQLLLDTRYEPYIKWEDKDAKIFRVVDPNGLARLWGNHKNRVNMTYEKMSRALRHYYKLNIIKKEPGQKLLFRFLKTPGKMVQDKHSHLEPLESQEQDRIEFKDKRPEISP
Procedure, shortened: as §1

ELF5 = target: T11, ELF5 (Homo sapiens, UniProt Q9UKW6-2 1-255); conditions: protein: recombinant; tags: N-terminal GST; dsDNA, one strand shown
T11 sequence: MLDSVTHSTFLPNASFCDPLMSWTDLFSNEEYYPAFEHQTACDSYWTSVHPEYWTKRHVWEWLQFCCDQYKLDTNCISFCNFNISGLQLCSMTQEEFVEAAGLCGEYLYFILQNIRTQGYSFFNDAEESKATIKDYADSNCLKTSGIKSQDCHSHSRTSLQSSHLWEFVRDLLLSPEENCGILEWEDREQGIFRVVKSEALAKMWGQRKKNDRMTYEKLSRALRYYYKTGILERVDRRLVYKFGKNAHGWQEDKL
Procedure, shortened: as §1

ETV3 = target: T12, ETV3 (Homo sapiens, UniProt P41162-2 1-143); conditions: protein: recombinant; tags: N-terminal GST; dsDNA, one strand shown
T12 sequence: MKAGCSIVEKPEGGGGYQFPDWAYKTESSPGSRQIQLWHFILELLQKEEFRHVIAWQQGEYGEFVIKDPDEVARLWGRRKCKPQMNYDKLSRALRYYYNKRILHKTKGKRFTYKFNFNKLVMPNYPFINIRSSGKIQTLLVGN
Procedure, shortened: as §1

ETV6 = ETV6 (Homo sapiens, UniProt P41212 1-452); conditions: protein: recombinant; tags: N-terminal GST; dsDNA, one strand shown
Procedure, shortened: as §1

ETV5, sequence (P41161 whole entry): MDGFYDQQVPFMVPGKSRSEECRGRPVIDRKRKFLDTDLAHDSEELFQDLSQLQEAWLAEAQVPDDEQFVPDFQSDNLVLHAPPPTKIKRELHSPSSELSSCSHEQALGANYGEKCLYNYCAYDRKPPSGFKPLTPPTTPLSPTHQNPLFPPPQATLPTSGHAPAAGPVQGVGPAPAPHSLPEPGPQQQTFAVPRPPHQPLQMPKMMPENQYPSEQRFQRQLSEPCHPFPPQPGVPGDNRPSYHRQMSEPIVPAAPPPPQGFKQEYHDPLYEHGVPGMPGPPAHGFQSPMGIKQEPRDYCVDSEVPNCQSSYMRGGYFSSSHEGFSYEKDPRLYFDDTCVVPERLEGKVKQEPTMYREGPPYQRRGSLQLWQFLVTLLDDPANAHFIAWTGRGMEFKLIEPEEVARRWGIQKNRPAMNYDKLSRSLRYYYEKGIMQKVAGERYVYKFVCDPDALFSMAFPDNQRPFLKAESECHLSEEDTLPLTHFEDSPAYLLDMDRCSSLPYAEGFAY
ELF4, sequence (Q99607 whole entry): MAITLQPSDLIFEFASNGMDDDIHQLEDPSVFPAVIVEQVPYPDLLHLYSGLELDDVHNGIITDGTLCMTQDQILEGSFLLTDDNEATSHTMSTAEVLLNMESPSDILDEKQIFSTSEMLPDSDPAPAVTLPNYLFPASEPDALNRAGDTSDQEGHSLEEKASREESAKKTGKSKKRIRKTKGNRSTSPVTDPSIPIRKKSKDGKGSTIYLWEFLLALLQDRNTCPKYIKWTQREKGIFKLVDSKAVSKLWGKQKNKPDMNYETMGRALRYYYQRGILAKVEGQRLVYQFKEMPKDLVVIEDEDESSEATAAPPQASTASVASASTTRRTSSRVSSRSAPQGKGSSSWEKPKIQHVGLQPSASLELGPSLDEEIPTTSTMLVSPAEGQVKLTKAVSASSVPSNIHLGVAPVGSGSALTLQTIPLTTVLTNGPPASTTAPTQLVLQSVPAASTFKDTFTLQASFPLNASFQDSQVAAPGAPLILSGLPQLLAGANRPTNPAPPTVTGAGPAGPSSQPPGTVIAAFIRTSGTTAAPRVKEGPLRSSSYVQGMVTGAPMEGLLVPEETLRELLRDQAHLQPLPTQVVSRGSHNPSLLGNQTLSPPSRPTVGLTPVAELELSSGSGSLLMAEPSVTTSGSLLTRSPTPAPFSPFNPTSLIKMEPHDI
ETV6, sequence (P41212 whole entry): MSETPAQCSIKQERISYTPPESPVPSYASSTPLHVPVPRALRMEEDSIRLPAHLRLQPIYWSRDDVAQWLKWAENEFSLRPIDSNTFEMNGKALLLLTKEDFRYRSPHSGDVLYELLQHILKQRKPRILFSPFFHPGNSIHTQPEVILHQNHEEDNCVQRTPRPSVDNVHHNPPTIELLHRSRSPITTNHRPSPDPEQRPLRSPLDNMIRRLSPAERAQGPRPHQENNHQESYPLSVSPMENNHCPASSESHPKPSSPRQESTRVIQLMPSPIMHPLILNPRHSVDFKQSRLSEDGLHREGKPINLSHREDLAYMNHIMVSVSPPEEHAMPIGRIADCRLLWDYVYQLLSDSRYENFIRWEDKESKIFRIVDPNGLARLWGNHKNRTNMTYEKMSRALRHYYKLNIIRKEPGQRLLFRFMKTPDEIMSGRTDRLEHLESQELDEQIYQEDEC
ETV1, sequence (P50549 whole entry): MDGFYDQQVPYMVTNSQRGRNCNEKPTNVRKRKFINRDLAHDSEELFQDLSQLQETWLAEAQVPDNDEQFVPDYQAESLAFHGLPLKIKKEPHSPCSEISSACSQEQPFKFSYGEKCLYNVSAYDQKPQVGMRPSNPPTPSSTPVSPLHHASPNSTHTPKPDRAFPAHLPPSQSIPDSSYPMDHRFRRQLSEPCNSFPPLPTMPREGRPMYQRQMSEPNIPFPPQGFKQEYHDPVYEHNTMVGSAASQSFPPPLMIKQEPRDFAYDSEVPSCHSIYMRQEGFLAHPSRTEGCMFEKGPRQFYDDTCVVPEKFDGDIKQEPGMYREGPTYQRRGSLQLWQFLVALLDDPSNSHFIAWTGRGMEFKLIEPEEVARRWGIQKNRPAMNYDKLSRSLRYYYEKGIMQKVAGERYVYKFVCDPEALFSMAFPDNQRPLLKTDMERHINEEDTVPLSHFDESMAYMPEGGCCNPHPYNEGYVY
CRX, sequence (O43186 whole entry): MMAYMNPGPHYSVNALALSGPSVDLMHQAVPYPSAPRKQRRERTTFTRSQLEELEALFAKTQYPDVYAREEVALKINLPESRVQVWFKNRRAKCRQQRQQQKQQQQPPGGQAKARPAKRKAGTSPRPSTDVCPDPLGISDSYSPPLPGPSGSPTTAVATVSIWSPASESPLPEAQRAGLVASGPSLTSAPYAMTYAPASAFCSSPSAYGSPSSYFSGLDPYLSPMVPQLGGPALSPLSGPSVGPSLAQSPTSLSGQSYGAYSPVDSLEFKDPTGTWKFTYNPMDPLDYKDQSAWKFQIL
HSF1, sequence (Q00613 whole entry): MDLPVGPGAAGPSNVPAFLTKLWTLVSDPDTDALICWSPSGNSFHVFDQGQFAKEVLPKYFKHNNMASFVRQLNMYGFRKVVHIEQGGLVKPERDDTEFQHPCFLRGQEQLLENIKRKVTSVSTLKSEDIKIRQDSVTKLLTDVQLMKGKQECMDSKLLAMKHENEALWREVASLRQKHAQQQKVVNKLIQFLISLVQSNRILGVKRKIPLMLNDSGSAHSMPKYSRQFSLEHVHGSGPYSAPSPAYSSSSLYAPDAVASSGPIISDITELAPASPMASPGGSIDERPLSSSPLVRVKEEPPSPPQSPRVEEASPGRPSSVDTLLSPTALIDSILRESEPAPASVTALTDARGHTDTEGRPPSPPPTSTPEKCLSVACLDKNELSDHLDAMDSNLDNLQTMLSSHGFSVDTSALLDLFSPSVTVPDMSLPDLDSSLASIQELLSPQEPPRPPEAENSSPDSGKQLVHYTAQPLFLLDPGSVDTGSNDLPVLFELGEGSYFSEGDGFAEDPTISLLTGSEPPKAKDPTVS

With CTCTAC the binding signal (FEV) was 1.57 fold enrichment (6-mer frequency, TF over GST control), the binding signal (ETV5) was 1.33 fold enrichment (6-mer frequency, TF over GST control) and the binding signal (HSF1) was 1.37 fold enrichment (6-mer frequency, TF over GST control). For the same sequence, the binding signal (SPIC) was 1.51 fold enrichment (6-mer frequency, TF over GST control), the binding signal (ELF4) was 1.46 fold enrichment (6-mer frequency, TF over GST control) and the binding signal (ELK4) was 1.38 fold enrichment (6-mer frequency, TF over GST control). For the same sequence, the binding signal (ETV2) was 1.35 fold enrichment (6-mer frequency, TF over GST control), the binding signal (ELF3) was 1.47 fold enrichment (6-mer frequency, TF over GST control) and the binding signal (CRX) was 1.18 fold enrichment (6-mer frequency, TF over GST control). The binding signal (ETV1) was 1.4 fold enrichment (6-mer frequency, TF over GST control), the binding signal (ERF) was 1.45 fold enrichment (6-mer frequency, TF over GST control) and the binding signal (ETV3L) was 1.66 fold enrichment (6-mer frequency, TF over GST control). The binding signal (ETS2) was 1.48 fold enrichment (6-mer frequency, TF over GST control), the binding signal (SPDEF) was 1.54 fold enrichment (6-mer frequency, TF over GST control) and the binding signal (ETV7) was 1.28 fold enrichment (6-mer frequency, TF over GST control). For the same sequence, the binding signal (ELF5) was 1.52 fold enrichment (6-mer frequency, TF over GST control), the binding signal (ETV3) was 1.51 fold enrichment (6-mer frequency, TF over GST control) and the binding signal (ETV6) was 1.43 fold enrichment (6-mer frequency, TF over GST control).
